# Screening data: PubChem BioAssay, National Center for Advancing Translational Sciences (NCATS)
# This is a sample that favours compounds with a hit; in the whole collection about 21% have one here.
# IL1B secr inh: inhibitors of inflammasome signaling (IL-1 beta secretion). THP-1 LPS/ATP IL-1B secretion, AlphaLISA, 16 h; hits give low values. activity change, % at 57.5 µM. 360,000 compounds, 4.7% hits. AID 743279; in the data active = activity change below about -50%; inconclusive = mostly about -30% to -49%
#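 Secreted IL-1B measured by AlphaLISA bead assay after 16 h compound exposure of THP-1 cells; compounds (final up to 57.5 uM) added 1 h before LPS (250 ng/mL) and ATP (1.25 mM) stimulation; lower signal means less secretion.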
# TDP1 cell CPT: growth inhibition of DT40 Tdp1-/-;hTDP1 cells with camptothecin (screen for TDP1 inhibitors); chicken DT40 Tdp1-/-;hTDP1 cells + 20 nM CPT, ATP luminescence, 48 h; Potency, µM (highest dose often 46.2 µM), inactives show top-dose activity change, negative = growth inhibition, actives largely listed as inhibitors; 420,000 compounds, 12% hits; AID 686979; also: potency is read from the fitted curve at half-maximal effect; nearly all actives have a fitted effect of over 55% in size
#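 Chicken DT40 Tdp1-/- cells complemented with human TDP1, 400 cells/well, exposed to compounds plus 20 nM camptothecin for at least 48 h at 37 C; viability read as ATP content by CellTiter-Glo luminescence.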
# RORg inh: inhibitors of mouse ROR gamma transcriptional activity; P51450; Drosophila S2 Gal4-RORgamma UAS-luciferase reporter, 20 h; Potency, µM (series often up to 53.6 µM), for the others: top-dose activity change, negative = inhibition, hits mostly inhibitors; 310,000 compounds, 5.4% hits; also: potency is read from the fitted curve at half-maximal effect; nearly all actives have a fitted effect of over 60% in size
# Target sequence (P51450 whole entry, looked up, the tested form may be a part): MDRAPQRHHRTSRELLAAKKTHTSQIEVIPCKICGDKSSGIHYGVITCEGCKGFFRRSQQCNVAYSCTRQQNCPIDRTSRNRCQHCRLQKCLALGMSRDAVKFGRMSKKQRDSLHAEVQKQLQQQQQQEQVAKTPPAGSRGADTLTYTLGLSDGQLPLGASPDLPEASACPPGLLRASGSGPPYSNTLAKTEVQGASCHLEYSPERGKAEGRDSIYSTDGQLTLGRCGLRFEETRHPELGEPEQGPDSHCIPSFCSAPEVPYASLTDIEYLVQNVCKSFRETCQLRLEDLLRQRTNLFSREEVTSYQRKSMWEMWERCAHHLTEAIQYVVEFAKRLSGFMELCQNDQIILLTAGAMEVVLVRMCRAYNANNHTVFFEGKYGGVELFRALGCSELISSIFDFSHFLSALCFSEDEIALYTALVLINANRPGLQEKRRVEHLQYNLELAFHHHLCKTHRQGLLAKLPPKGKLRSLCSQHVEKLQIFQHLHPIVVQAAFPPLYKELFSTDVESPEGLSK
#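 Compounds are pin-transferred onto Drosophila Schneider cells expressing a copper-inducible Gal4–ROR gamma transactivation domain fusion. After 1 hr, copper sulfate is added to 700 uM final; luciferase is read 20 hr later.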
# ELG1 repair inh: blocks ELG1-dependent DNA repair in HEK293T cells; AID 504467; 330,000 compounds, 2.3% hits; HEK293T ELG1-luciferase reporter, luminescence, 16 h; DNA damage induced by 5-fluorouridine; Potency, µM (titrated, usually from 46.1 µM), for inactives: at the top dose activity change, negative = inhibition, actives largely listed as inhibitors; also: potency is read from the fitted curve at half-maximal effect; nearly all actives have a fitted effect of over 55% in size
#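 Reporter activity after DNA damage by 5-fluorouridine is monitored. Compound-treated cells incubate 16 hr at 37 °C, then ONE-Glo is added for 30 min before luminescence reading.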
# VP16 counter: counter-screen for ROR gamma inhibitors: Gal4-VP16 reporter | Potency, µM (titrated, usually from 53.6 µM), without a hit: at the top dose activity, negative = inhibition, actives largely listed as inhibitors | AID 2546 | 310,000 compounds, 3.5% hits | Drosophila S2 Gal4-VP16 UAS-luciferase, luminescence, 20 h;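 also: Gal4-VP16 expression switched on by copper sulfate through the metallothionein promoter; potency is read from the fitted curve at half-maximal effect; nearly all actives have a fitted effect of over 50% in size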
# TDP1 cell noCPT: qHTS for Inhibitors of human tyrosyl-DNA phosphodiesterase 1 (TDP1): qHTS in cells in absence of CPT. DT40 Tdp1-/- hTDP1 cells, no CPT, ATP luminescence, 48 h. Potency, µM (doses to about 46.2 µM), without a hit: at the top dose activity change, negative = growth inhibition, usual class: inhibitors. 420,000 compounds, 15% hits. AID 686978, 2013; also: potency is read from the fitted curve at half-maximal effect; nearly all actives have a fitted effect of over 55% in size
#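 Chicken DT40 Tdp1-/- cells complemented with human TDP1, screened without camptothecin (DMSO vehicle only), 400 cells/well. Compounds pin-transferred, cells incubated at 37 °C for at least 48 hr. Growth read as ATP-dependent luminescence (CellTiter-Glo, 30 min at RT).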
# * hit, by the source's call; ? = inconclusive; / = not tested or not shown; [ ] = another dose, or the depositor's remark. Unless noted, calls follow the shape of the dose curve; as a rule, active = well fitted curve in the direction sought with a large enough effect; inconclusive = small, poorly fitted or top-dose-only effect, or another doubt; inactive = no such curve, though single readings can be large; an effect the other way counts as inactive or inconclusive. % is scaled to controls: 0 for no effect and ±100 for the full control effect.
SMILES,IL1B secr inh,TDP1 cell CPT,RORg inh,ELG1 repair inh,VP16 counter,TDP1 cell noCPT
O=C1NC[C@@H](Cc2cccc3ccccc23)N(CC2CCCCC2)C1=O,?,?,8%,-5%,-4%,?
COc1cc2c(=O)n(CCCN3CCOCC3)c(=S)[nH]c2c(OC)c1OC,38,5.8µM*,-26%,-29%,1%,23µM*
COc1ccc(CCN2CC(C(=O)N(C)Cc3ccccn3)CCC2=O)cc1 (stereo not drawn),11,-10%,/,/,/,-11%
COc1ccc(CCNC(=O)c2cc(=O)c3cc(C)ccc3o2)cc1OC,24,?,?,?,-21%,21µM*
O=C1CCC(C(=O)Nc2ccc([N+](=O)[O-])cc2)N1 (stereo not drawn),5,-7%,/,7%,/,-17%
Cc1ccc(C(CC(=O)N2CCOCC2)c2ccco2)cc1 (stereo not drawn),?,16µM*,7%,-7%,20%,?
Cc1cc([N+](=O)[O-])nn1CCCC(=O)Nc1sc2c(c1C(N)=O)CCCC2,?,?,1%,-1%,-20%,18µM*
O=C(Nc1nc(OCC(F)(F)F)cnc1/C=C\c1ccccc1)c1ccsc1,-5,23µM*,/,/,/,?
COC(=O)c1ccc(/C=C/c2c(-c3ccc(OC)cc3)oc3ccc(N4CCOCC4)cc23)cc1,-6,?,4%,-21%,-9%,23µM*
O=C(N/N=C/c1ccco1)C1CCCC1,-16,-1%,-14%,21%,-1%,13%
Cc1ccccc1OCCSc1nnc(-c2ccc([N+](=O)[O-])cc2)o1,/,-25%,/,/,/,-17%
CN(C)c1ccc(-c2ccnc3c2CC(C)(C(=O)Nc2ccc(F)c(Cl)c2)O3)cc1 (stereo not drawn),23,?,/,/,/,?
COc1ccc(/C=N/NC(=O)c2ccc(=O)n(C)c2)cc1OC,29,7%,-37%,?,-10%,11%
CCOC(=O)c1c(N2C(=O)C=CC2=O)sc(C)c1C,-96*,1.2µM*,4.5µM*,?,-11%[0.365 µM],2.6µM*
O=c1c(-c2c(O)cc(O)c3c2O[C@H](c2ccc(O)cc2)CC3)c(-c2ccc(O)cc2)oc2cc(O)cc(O)c12,50,?,/,-22%,/,5.2µM*
Oc1ccccc1N1CCN(C(c2ccccc2)c2ccccc2)CC1,?,?,-6%,2%,19%,?
COCC1CCCN(Cc2ccc3c(c2)CN(C(=O)c2cnn(C(C)C)c2)CCO3)C1 (stereo not drawn),/,13%[9.04 µM],/,/,/,-22%
N=C(N)SCc1cccc2c(=O)cc(-c3ccccc3)oc12,/,4.5µM*,/,/,/,7.1µM*
Cc1cc(F)ccc1S(=O)(=O)N(C(=O)c1ccncc1)c1ccc(OC(=O)c2ccncc2)cc1,-27,23µM*,-16%,?,6%,15µM*
COc1ccc(NC(=O)n2ncc3c(C)cccc32)cc1OC,?,?,1.1µM*,?,?,?
Cc1cccnc1C(NC(=O)C1CCN(Cc2ccc(Oc3ccccc3)cc2)CC1)c1ccc(F)cc1 (stereo not drawn),-67*,23µM*,/,/,/,?
O=S(=O)(NCCN1CCOCC1)c1ccc(Cl)c(Cl)c1,-7,-7%,14%,2%,5%,-18%
Cc1cccc2nc(-c3ccccn3)c(Nc3ccccc3)n12,/,4.1µM*,/,/,/,4.1µM*
Cc1ccc(NCC(=O)c2ccc([N+](=O)[O-])cc2)cc1,-2,?,-15%,?,-13%,?
Cc1ccc2nc(C3CCCCC3)[nH]c2c1,-17,-8%,?,?,?,?
SMILES,IL1B secr inh,TDP1 cell CPT,RORg inh,ELG1 repair inh,VP16 counter,TDP1 cell noCPT
CCC1=NN(C(=O)Cc2ccc([N+](=O)[O-])cc2)C(O)(c2ccncc2)C1 (stereo not drawn),-14,9%,18µM*,3%,3%,-2%
O=S1(=O)CC(N2CCC(c3ccccc3)CC2)CN1Cc1ccc(F)cc1 (stereo not drawn),2,?,/,/,/,?
CC(C)C[C@H]1CN([C@@H](Cc2ccc(O)cc2)CN2CCC[C@H]2CN2C(=O)C(=O)NC[C@@H]2Cc2ccccc2)C(=O)C(=O)N1CC1CCCCCC1,-82*,?,/,/,/,?
N#Cc1nc(-c2ccc(OCc3ccccc3Cl)cc2)oc1N1CCCCCC1,/,?,/,/,/,11µM*
Cc1ccc(S(=O)(=O)NCCc2nnc3ccc(SCC(=O)Nc4ccc(F)cc4F)nn23)cc1,/,-22%,/,/,/,5%
CCCNC(=O)c1ccc(N2CCC3(CC2)CC(c2cccc(Br)c2)=NO3)c(NC(=O)c2c(Cl)cccc2Cl)c1,-7,-10%,/,24%,/,-16%
Cc1ccc(CNC(=O)CC[C@H]2O[C@@H](n3cc(C)c(=O)[nH]c3=O)C[C@@H]2O)o1,-18,-5%,/,/,/,6%
Cc1ccc2cc(C(c3nnnn3Cc3ccccc3)N3CCN(c4ccccc4)CC3)c(=O)[nH]c2c1 (stereo not drawn),-21,13µM*,17%,?,12%,?
CCOc1ccccc1OCCN1CCC(Cc2ccccc2)CC1,-4,-19%,12%,-14%,6%,?
COCCCn1c(-c2ccc(S(=O)(=O)N3CCOCC3)cc2)csc1=Nc1ccccc1,0,18µM*,0%,6.5µM*,5%,15µM*
C/C(=C\C(=O)c1ccccc1)NNc1nc2ccccc2s1,-16,?,7.9µM*,?,?,?
O=C(Cn1nnc(-c2ccc(CN3CCOCC3)cc2)n1)N1CCCc2ccccc21,23,?,5%,-28%,-1%,?
CC(=O)N1c2ccc(S(=O)(=O)NCC3CCC(C(=O)Nc4cccc(C)n4)CC3)cc2CC1C (stereo not drawn),-2,26µM*,21%,?,?,18µM*
CCCc1nc2oc3cc(OC)ccc3c(=O)c2c(=O)n1CCc1ccccc1,-11,21µM*,17%,?,-8%,23µM*
CCCCn1c(=S)[nH]c2ccc(N3CCOCC3)cc2c1=O,/,/,2.2µM*,-24%,7.1µM*,/
Cc1cc(NCCCn2ccnc2)n2nc(-c3ccc(Cl)cc3)cc2n1,-65*,-22%,?,?,?,?
OC(CN1CCOCC1)(c1ccccc1)c1ccccn1 (stereo not drawn),13,0%,-46%,9%,-22%,6%
CCSc1cc(C)nc2c(-c3ccccc3)c(C)nn12,-14,-8%,0%,29%,19%,-16%
CC1CC(c2ccccc2)n2nc(NC(=O)c3ccco3)nc2N1 (stereo not drawn),-11,2%,-41%,10%,-11%,-4%
